In PubChem BioAssay AID720513 (Broad Institute, 2013):
About 480 (23%) of roughly 2,100 compounds were called active. Not shown: some 5% with an inconclusive outcome.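 How the source made its calls: active means fitted curve reaches 40% activation at or below the top valid concentration, in every replicate test; inconclusive means replicate tests disagree on the call; inactive means the rest, including activity in the opposite direction.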 The list is a sample of the results. Where a call stands in place of a potency, no number is given. Potency and affinity values are given separately.

Experiment: PGC1a acetylation increase, cellular AlphaLISA – cell-based, cherry-picked samples, set 6, dose response (AID 720513);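 further: cells made to overexpress flag tagged PGC1a plus GCN5 acetyltransferase by viral infection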
Settings: U2OS PGC1a acetylation AlphaLISA, overnight, 0 = neutral, -100 = inhibitor control; series mostly up to 19.5 µM

Which outcome does the source give for Cn1c(O)c(C(C#N)=C2N=c3ccccc3=N2)c2ccccc21 here?
Its outcome is “inactive”.

For O=C(C[C@H]1CC[C@@H]2[C@H](COC[C@@H](O)CN2S(=O)(=O)c2ccc(F)cc2)O1)NCCN1CCCCC1, which outcome is on record?
Its outcome is “inactive”.

For O=c1oc(-c2ccccc2)cc(Cl)c1Cl, which outcome is on record?
Its outcome is “inactive”.

With CN(C)Cc1csc(NC(=O)Nc2ccccc2-c2ccccc2)n1 as the compound, how does the outcome read?
The outcome was “inactive”.

With Cc1noc(C)c1C(=O)Nc1nc(-c2cc(F)ccc2F)cs1 as the compound, how does the outcome read?
Its outcome is “inactive”.

For CC(C)NC(=O)NCC[C@@H]1CC[C@H](NS(=O)(=O)c2ccc(-c3ccccc3)cc2)[C@@H](CO)O1, which outcome is on record?
The outcome was “inactive”.

Which outcome does the source give for COc1ccccc1NC(=O)CCC(=O)Nc1ccccc1OC here?
Its outcome is “inactive”.

Which outcome does the source give for COC(=O)c1cc(Cl)c(NS(=O)(=O)c2ccccc2)cc1OC here?
Its outcome is “inactive”.

Which outcome does the source give for CCn1c(=O)c2c(cnn2C)c2ccccc21 here?
Its outcome is “inactive”.

With CCOc1ccc(Nc2ncnc3ccc([N+](=O)[O-])cc23)cc1 as the compound, how does the outcome read?
The outcome was “inactive”.

For COc1ccc(-c2nc(C#N)c(NCc3ccco3)o2)cc1, which outcome is on record?
Its outcome is “inactive”.

With CCCNC(=O)c1nnsc1S(=O)(=O)c1ccc(Cl)cc1 as the compound, how does the outcome read?
The outcome was “inactive”.

For Cc1cc(C)c2c(=O)[nH]n(C3CCCCCC3)c2n1, which outcome is on record?
Its outcome is “inactive”.

With O=C(C[C@H]1C[C@@H]2c3cc(NS(=O)(=O)c4ccc(F)cc4)ccc3O[C@@H]2[C@@H](CO)O1)N1CCc2ccccc2C1 as the compound, how does the outcome read?
Its outcome is “inactive”.

Which outcome does the source give for O=C(C1CC1)N1C[C@@H]2N[C@H](C1)C2c1ccc(/C=C/c2ccccc2)cc1 (stereo not given in full) here?
The outcome was “inactive”.

For O=C(C(Br)=Cc1ccccc1)c1ccccc1, which outcome is on record?
Its outcome is “inactive”.

With Cc1ccc(C(=O)OCN2C(=O)c3ccccc3C2=O)o1 as the compound, how does the outcome read?
Its outcome is “inactive”.

Which outcome does the source give for CCCCC1C(=O)N(c2ccccc2)N(c2ccc(O)cc2)C1=O (stereo not given) here?
The outcome was “inactive”.

For O=C(Nc1nc2cc3c(cc2s1)OCCO3)c1ccncc1, which outcome is on record?
The outcome was “inactive”.

With C[C@@H]1CN([C@@H](C)CO)C(=O)c2cc(NS(=O)(=O)c3ccc(F)cc3)ccc2O[C@@H]1CN(C)S(=O)(=O)c1ccc(Cl)cc1 as the compound, how does the outcome read?
The outcome was “inactive”.

With CC(C)NC(=O)Nc1ccc2c(c1)C(=O)N([C@@H](C)CO)C[C@@H](C)[C@H](CN(C)Cc1ccc(C(=O)O)cc1)OCCCC[C@H](C)O2 as the compound, how does the outcome read?
Its outcome is “inactive”.

With CCCC(=O)C1=C(O)C(C(=O)OC)C(C)(C)CC1=Nc1ccc(OC)cc1 (stereo not given) as the compound, how does the outcome read?
The outcome was “inactive”.

With NC(=O)c1sc2nc3c(c(-c4cccs4)c2c1N)CCCCC3 as the compound, how does the outcome read?
Its outcome is “inactive”.

With COc1ccc(S(=O)(=O)N[C@H]2CC[C@@H](CCNC(=O)c3ccccc3F)O[C@@H]2CO)cc1 as the compound, how does the outcome read?
The outcome was “inactive”.

For O=C(Cc1ccccc1)N1CC[C@@H]2[C@H]1c1cc(C#Cc3ccccc3)ccc1N[C@@H]2CO, which outcome is on record?
The outcome was “inactive”.

For CCCOC(=O)c1ccc(-n2nnnc2SCC(=O)N2CCCCC2)cc1, which outcome is on record?
The outcome was “inactive”.

With C[C@@H]1CN([C@@H](C)CO)C(=O)c2cccc(NC(=O)Nc3ccccc3)c2O[C@H]1CN(C)S(=O)(=O)c1cccs1 as the compound, how does the outcome read?
Its outcome is “inactive”.

With CN(CC(=O)Nc1ccccc1Br)C(=O)c1cccc(S(=O)(=O)NCc2ccccc2)c1 as the compound, how does the outcome read?
Its outcome is “inactive”.

Which outcome does the source give for COc1ccc(Cl)cc1NC(=O)NCC1CCN(C(=O)OC(C)(C)C)CC1 here?
The outcome was “inactive”.

Which outcome does the source give for COc1ccccc1NC(=O)Cn1c(C)cc(=O)c2cccc(OC)c21 here?
Its outcome is “inactive”.

For O=C(Nc1ccc(C(F)(F)F)cc1)N1C[C@@H]2N[C@H](C1)C2c1ccc(/C=C/c2ccccc2)cc1 (stereo not given in full), which outcome is on record?
The outcome was “inactive”.

Which outcome does the source give for O=C(Nc1ccc(C(F)(F)F)cc1)N1C[C@@H]2N[C@H](C1)C2c1ccc(-c2ccccc2)cc1 (stereo not given in full) here?
Its outcome is “inactive”.

Which outcome does the source give for CO[C@@H]1CN(C)C(=O)c2ccc(NS(=O)(=O)CC(F)(F)F)cc2OC[C@@H](C)N(C(=O)NC(C)C)C[C@H]1C here?
Its outcome is “inactive”.

With O=C(CNC(=O)C1CCCCC1)OCC(=O)c1ccc(Cl)s1 as the compound, how does the outcome read?
Its outcome is “inactive”.

For CCOCCc1nn2c(=O)cc(CSCC(=O)Nc3cccc(C)c3C)nc2s1, which outcome is on record?
Its outcome is “inactive”.

Which outcome does the source give for CC(C)(C)NC(=O)c1ccc(Sc2ccccc2)c([N+](=O)[O-])c1 here?
The outcome was “inactive”.

Which outcome does the source give for Cc1cc(=O)[nH]c(SCC(=O)c2ccc(F)c(C)c2)n1 here?
Its outcome is “inactive”.

Which outcome does the source give for Cc1cccc(Oc2ccccc2NC(=O)C2=COCCO2)c1 here?
Its outcome is “inactive”.

Which outcome does the source give for COc1cc(CN2CCC(C(=O)NCCC(C)C)CC2)ccc1OCc1ccccc1 here?
The outcome was “inactive”.

With CCOc1ccc(-c2[nH]ncc2-c2ccc(OC)c(OC)c2)c(O)c1 as the compound, how does the outcome read?
Its outcome is “inactive”.

Which outcome does the source give for CNc1ccc2ncc(-c3ccc(OC)c(OC)c3)n2n1 here?
Its outcome is “inactive”.

For CC(C)(C)OC(=O)NC(Cc1ccccc1)C(=O)NCCCC(=O)O (stereo not given), which outcome is on record?
Its outcome is “inactive”.

For C[C@@H]1CN([C@H](C)CO)C(=O)CCCn2cc(nn2)CO[C@H]1CN(C)C(=O)Nc1ccc(C(F)(F)F)cc1, which outcome is on record?
The outcome was “inactive”.

For C[C@@H]1CN([C@@H](C)CO)C(=O)c2cc(C3=CCCC3)cnc2O[C@@H]1CN(C)C(=O)Nc1cccc(F)c1, which outcome is on record?
Its outcome is “inactive”.

With C[C@@H]1CN([C@H](C)CO)C(=O)CCCn2nncc2CO[C@H]1CN(C)C(=O)Nc1cccc(F)c1 as the compound, how does the outcome read?
The outcome was “inactive”.

For CC(C)NC(=O)N(C)C[C@H]1OCCCC[C@@H](C)Oc2ccc(NC(=O)Nc3ccc(C(F)(F)F)cc3)cc2C(=O)N([C@H](C)CO)C[C@@H]1C, which outcome is on record?
Its outcome is “inactive”.

With COC(=O)Cn1ccc(-c2ccc(Cl)cc2)c(C#N)c1=O as the compound, how does the outcome read?
The outcome was “inactive”.

For NC(=O)COC(=O)CC(NC(N)=O)c1ccc(Cl)cc1 (stereo not given), which outcome is on record?
Its outcome is “inactive”.

With C[C@@H]1CN([C@H](C)CO)C(=O)CCCn2nncc2CO[C@@H]1CN(C)S(=O)(=O)c1cn(C)cn1 as the compound, how does the outcome read?
The outcome was “inactive”.

For Cc1ccccc1C(=O)Nc1ccc(C(=O)O)cc1NC(=O)c1ccccc1C, which outcome is on record?
The outcome was “inactive”.

With Cc1ccc(NC2=C([N+](=O)[O-])CS(=O)(=O)C2)cc1 as the compound, how does the outcome read?
The outcome was “inactive”.

Which outcome does the source give for O=C(COC(=O)C1CC2CCCC(C1)C2=O)Nc1ccc(F)c(Cl)c1 (stereo not given) here?
Its outcome is “inactive”.

Which outcome does the source give for COc1ccccc1/C=C(/C(=O)OCC(=O)NCc1ccccc1)c1ccccc1 here?
Its outcome is “inactive”.

Which outcome does the source give for S=c1sc2c(Cl)ncnc2n1-c1ccccc1 here?
Its outcome is “inactive”.

With CCCN(C)C[C@@H]1Oc2cc(C#C[C@H](C)O)ccc2S(=O)(=O)N([C@H](C)CO)C[C@@H]1C as the compound, how does the outcome read?
Its outcome is “inactive”.

With Cc1ccc(C)c(C(=O)Cn2ncc(Cl)c(Cl)c2=O)c1 as the compound, how does the outcome read?
The outcome was “inactive”.

For COc1ccc(C#Cc2ccc([C@@H]3[C@H](CO)N4CCCCN(C(=O)Nc5ccccc5)C[C@@H]34)cc2)cc1, which outcome is on record?
The outcome was “inactive”.

Which outcome does the source give for COc1cccc(-c2ccc3c(c2)O[C@H](CN(C)Cc2ccncc2)[C@@H](C)CN([C@@H](C)CO)S3(=O)=O)c1 here?
Its outcome is “inactive”.

With C[C@H]1CN([C@@H](C)CO)S(=O)(=O)c2ccc(-c3ccccc3)cc2O[C@@H]1CN(C)Cc1cccc(F)c1 as the compound, how does the outcome read?
The outcome was “inactive”.

With CCCC#Cc1ccc2c(c1)O[C@@H](CN(C)Cc1ccc3c(c1)OCO3)[C@@H](C)CN([C@H](C)CO)S2(=O)=O as the compound, how does the outcome read?
The outcome was “inactive”.

Which outcome does the source give for C[C@H](CO)N1C[C@H](C)[C@@H](CN(C)Cc2ccc3c(c2)OCO3)Oc2cc(-c3cccc(C(=O)N(C)C)c3)ccc2S1(=O)=O here?
The outcome was “inactive”.

Which outcome does the source give for CC(C)CC#Cc1ccc2c(c1)O[C@@H](CN(C)Cc1ccc3c(c1)OCO3)[C@H](C)CN([C@H](C)CO)S2(=O)=O here?
The outcome was “inactive”.

With C[C@@H]1CN([C@H](C)CO)S(=O)(=O)c2ccc(-c3cncnc3)cc2O[C@H]1CN(C)Cc1cccnc1 as the compound, how does the outcome read?
The outcome was “inactive”.

For C[C@H]1CN([C@@H](C)CO)S(=O)(=O)c2ccc(C#CCN(C)C)cc2O[C@H]1CN(C)Cc1ccc2c(c1)OCO2, which outcome is on record?
Its outcome is “inactive”.

With COc1ccccc1-c1ccc2c(c1)O[C@@H](CN(C)Cc1ccc3c(c1)OCO3)[C@@H](C)CN([C@H](C)CO)S2(=O)=O as the compound, how does the outcome read?
Its outcome is “inactive”.
